# Measurements taken from PubChem BioAssay (NCATS).
# Several values for one entry are separate records, joined by “and”; a condition that tells them apart may be missing. Equal entries are not always repeated. Inconclusive results are not listed. Entries that show only a call come without a potency. A structure can be active in one record and inactive in another. Activity calls are given as the source filed them. Unless noted, calls come from the whole dose curve; as a rule, active = well fitted curve in the direction sought with a large enough effect; inconclusive = small, poorly fitted or top-dose-only effect, or another doubt; inactive = no such curve, though single readings can be large; an effect the other way counts as inactive or inconclusive.
# Experiments:
# [1] = biological target: Voltage-gated inwardly rectifying potassium channel KCNH2 (Homo sapiens) (UniProt Q12809); assay: qHTS Assay for Small Molecule Inhibitors of the Human hERG Channel Activity (AID 588834);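 note: lower thallium flux fluorescence means stronger hERG block; nearly all actives have a fitted effect of over 50% in size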; note: potency is the fitted concentration of half-maximal effect
# Chain of Voltage-gated inwardly rectifying potassium channel KCNH2 (Homo sapiens) (Q12809 whole entry, looked up): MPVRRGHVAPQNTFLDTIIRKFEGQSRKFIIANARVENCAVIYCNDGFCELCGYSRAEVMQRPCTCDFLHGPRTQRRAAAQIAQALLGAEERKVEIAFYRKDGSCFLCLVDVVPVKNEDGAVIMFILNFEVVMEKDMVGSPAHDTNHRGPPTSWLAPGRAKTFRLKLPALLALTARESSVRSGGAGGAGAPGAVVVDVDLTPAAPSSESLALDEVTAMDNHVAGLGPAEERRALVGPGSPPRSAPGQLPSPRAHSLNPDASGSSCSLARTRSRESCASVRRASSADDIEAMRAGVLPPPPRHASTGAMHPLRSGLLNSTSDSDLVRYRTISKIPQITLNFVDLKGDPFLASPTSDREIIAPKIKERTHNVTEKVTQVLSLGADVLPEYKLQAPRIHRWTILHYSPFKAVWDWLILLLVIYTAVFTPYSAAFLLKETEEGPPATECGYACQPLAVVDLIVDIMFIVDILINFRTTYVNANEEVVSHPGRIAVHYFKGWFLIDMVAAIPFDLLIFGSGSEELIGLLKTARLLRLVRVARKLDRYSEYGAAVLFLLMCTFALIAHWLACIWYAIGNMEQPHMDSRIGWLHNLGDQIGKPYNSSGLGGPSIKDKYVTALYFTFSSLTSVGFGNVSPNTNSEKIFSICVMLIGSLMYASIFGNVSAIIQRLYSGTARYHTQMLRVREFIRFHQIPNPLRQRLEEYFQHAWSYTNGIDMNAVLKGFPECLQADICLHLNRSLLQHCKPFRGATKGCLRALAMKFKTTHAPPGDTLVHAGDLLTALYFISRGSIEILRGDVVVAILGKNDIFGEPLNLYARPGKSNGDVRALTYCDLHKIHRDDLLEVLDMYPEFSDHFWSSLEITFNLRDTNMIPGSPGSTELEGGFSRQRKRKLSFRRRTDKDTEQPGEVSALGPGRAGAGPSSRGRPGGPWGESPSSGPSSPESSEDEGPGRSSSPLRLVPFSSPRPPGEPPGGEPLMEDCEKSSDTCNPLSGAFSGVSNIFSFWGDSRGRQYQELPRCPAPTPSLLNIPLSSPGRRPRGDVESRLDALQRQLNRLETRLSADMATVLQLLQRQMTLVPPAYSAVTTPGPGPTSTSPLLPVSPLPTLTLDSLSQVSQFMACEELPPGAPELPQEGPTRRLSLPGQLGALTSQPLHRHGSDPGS
# Summary of the method: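 Thallium-flux (FluxOR) read-out on FDSS: fluorescence read 10 s before and 2 min after stimulation buffer. hERG-BacMam-transduced U2OS cells, compound exposure about 10 min. AC50 by standard Hill equation.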
# [2] = biological target: Luciferin 4-monooxygenase (Photinus pyralis) (UniProt P08659); assay: Biochemical firefly luciferase enzyme assay for NPC (AID 624030);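 note: purified P. pyralis luciferase at 10 nM with luciferin and ATP substrate; series mostly up to about 59 µM; nearly all actives have a fitted effect of over 70% in size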
# Chain of Luciferin 4-monooxygenase (Photinus pyralis) (P08659 whole entry, looked up): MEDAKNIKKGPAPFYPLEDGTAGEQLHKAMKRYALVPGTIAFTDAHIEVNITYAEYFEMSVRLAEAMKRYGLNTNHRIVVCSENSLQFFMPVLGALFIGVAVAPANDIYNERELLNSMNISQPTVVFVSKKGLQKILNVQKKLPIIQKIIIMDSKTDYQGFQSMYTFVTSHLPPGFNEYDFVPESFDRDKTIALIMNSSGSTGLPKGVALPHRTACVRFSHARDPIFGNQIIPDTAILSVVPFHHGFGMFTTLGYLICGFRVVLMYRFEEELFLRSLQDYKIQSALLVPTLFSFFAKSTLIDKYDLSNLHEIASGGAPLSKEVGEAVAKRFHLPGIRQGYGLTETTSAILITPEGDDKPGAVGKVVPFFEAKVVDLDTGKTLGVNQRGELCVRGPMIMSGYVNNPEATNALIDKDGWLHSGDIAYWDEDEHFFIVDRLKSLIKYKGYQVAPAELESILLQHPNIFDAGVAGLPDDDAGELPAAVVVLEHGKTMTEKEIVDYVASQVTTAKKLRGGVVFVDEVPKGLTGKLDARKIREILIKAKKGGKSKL
# Summary of the method: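 Counter-screen for direct inhibition of the luciferase enzyme by approved-drug library compounds, run at 10 nM enzyme in 50 mM Tris acetate (final). Luminescence was read within 5 min of enzyme-buffer addition and normalized to PTC124 versus DMSO (0%).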
# [3] = S16 Schwann cell PMP22 intronic element firefly luciferase assay (AID 624032); note: nearly all actives have a fitted effect of over 30% in size; note: potency is the fitted concentration of half-maximal effect
# Summary of the method: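 Rat S16 Schwann cells stably carrying a PMP22 intronic element-driven Fluc reporter were seeded overnight, then exposed to compounds for 24 h at 37 °C. Luminescence was normalized to PTC124 (positive control) and DMSO (0% activity).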
# [4] = S16 Schwann cell PMP22 intronic element beta-lactamase assay (AID 624044; calls by dose curve; note: nearly all actives have a fitted effect of over 15% in size; note: potency is the fitted concentration of half-maximal effect)
# Summary of the method: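 Beta-lactamase reporter under a PMP22 intronic regulatory element in stable S16 rat Schwann cells; 24 h compound exposure. 460 nm blue signal normalized between DMSO (0%) and potassium clavulanate, with 535 nm FRET tracking viability; curves classed by r2 and response.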
# [5] = S16 Schwann cell viability assay (CellTiter-Glo assay) (AID 624031); note: nearly all actives have a fitted effect of over 70% in size; note: potency is the fitted concentration of half-maximal effect
# Summary of the method: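 This viability control uses native rat S16 Schwann cells grown in DMEM plus 10% FBS. After a 24 h compound treatment at 37 °C, CellTiter-Glo luminescence reports ATP content, scaled against DMSO-treated and cell-free wells.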
# [6] = biological target: Glutaminase kidney isoform, mitochondrial (Homo sapiens) (UniProt O94925); assay: qHTS for Inhibitors of Glutaminase (GLS): LOPAC Validation (AID 624146); conditions: glutaminase enzyme activity inhibition; note: potency is the fitted concentration of half-maximal effect; nearly all actives have a fitted effect of over 60% in size
# Chain of Glutaminase kidney isoform, mitochondrial (Homo sapiens) (O94925 whole entry, looked up, canonical isoform): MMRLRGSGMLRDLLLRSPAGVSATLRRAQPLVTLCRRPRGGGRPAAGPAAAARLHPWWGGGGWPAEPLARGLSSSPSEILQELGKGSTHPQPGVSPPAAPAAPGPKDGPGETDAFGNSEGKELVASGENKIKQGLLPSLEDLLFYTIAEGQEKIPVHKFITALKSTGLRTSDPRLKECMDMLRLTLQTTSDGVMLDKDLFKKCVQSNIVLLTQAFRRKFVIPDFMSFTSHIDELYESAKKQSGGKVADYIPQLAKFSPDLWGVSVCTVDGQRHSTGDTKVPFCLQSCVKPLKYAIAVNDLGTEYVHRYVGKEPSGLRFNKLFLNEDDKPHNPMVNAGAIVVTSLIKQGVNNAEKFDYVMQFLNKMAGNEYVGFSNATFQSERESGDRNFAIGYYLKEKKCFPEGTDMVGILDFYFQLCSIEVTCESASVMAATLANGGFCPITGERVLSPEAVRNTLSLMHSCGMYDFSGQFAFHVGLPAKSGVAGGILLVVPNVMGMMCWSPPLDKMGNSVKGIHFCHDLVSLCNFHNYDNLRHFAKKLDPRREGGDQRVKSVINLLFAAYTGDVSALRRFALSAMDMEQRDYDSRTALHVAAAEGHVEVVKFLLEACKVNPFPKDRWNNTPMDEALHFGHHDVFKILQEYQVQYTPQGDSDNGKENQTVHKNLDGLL
# Summary of the method: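 Read-out is an Amplex red fluorescence increase coupled through glutamate oxidase and HRP, measured before and after 30 min room-temperature incubation. hKGA is in 45 mM KH2PO4 (pH 8.2) with 0.02% Tween-20; glutamine added as 1mM solution.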
# [7] = biological target: Glucagon-like peptide 1 receptor (Homo sapiens) (UniProt P43220); assay: qHTS of GLP-1 Receptor Agonists: LOPAC Validation (AID 624148);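 note: higher luminescence signal means agonism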
# Chain of Glucagon-like peptide 1 receptor (Homo sapiens) (P43220 whole entry, looked up): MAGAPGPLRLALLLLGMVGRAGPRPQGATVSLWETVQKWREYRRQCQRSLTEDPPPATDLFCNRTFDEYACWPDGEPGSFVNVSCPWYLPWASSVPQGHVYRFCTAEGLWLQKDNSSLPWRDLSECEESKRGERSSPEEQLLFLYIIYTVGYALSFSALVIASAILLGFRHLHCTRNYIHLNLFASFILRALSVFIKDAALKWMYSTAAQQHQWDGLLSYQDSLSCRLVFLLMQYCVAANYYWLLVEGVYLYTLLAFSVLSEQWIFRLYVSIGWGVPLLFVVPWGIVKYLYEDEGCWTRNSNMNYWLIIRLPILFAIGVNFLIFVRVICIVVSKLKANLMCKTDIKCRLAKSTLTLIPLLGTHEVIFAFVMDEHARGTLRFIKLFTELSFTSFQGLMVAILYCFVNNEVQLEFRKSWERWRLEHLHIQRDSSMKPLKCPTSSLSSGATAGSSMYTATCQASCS
# Summary of the method: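 HEK293 cells stably co-expressing a cAMP-responsive luciferase reporter and a hypersensitive GLP-1R were plated 12 h at 37 °C and exposed to compounds for 4-6 hr at 37 °C, 5% CO2. Luminescence was read 12 min after adding detection reagent.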
# [8] = qHTS of Nrf2 Activators: LOPAC Validation (AID 624149)
# Summary of the method: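 AREc32_Fluc cells, 1000/well, OPTI-MEM + 5% FBS, o/n 37 deg C 5% CO2; compound pin-transfer, 24 hr 37 deg C; Steady-Glo 30 min RT, luminescence read.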
# [9] = HTS Assay for Allosteric Antagonists of the Human D2 Dopamine Receptor: Hit Validation in HTRF (AID 624455)
# Summary of the method: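 HTRF read-out; cells stably expressing D1 receptor; hits scored for inhibition of D1-mediated response. Primary screen: calcium flux, force-coupled inducible Hek293 Trex D2 line, antagonism vs EC80 dopamine.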
smiles,measurement,setting,value
CCCCCC(CC)COC(=O)CC(C(=O)OCC(CC)CCCC)S(=O)(=O)O (stereo not drawn),Potency,[1],inactive
C=C[C@]1(C)C[C@@H](OC(=O)CSC(C)(C)CNC(=O)[C@H](N)C(C)C)[C@]2(C)[C@H](C)CC[C@]3(CCC(=O)[C@H]32)[C@@H](C)[C@@H]1O,Potency,[1],7.08 µM (active)
CC[C@H]1OC(=O)[C@H](C)[C@@H](O[C@H]2C[C@@](C)(OC)[C@@H](O)[C@H](C)O2)[C@H](C)[C@@H](O[C@@H]2O[C@H](C)C[C@H](N(C)C)[C@H]2O)[C@](C)(O)C[C@@H](C)/C(=N\OCOCCOC)[C@H](C)[C@@H](O)[C@]1(C)O,Potency,[1],inactive
CCCC(=O)O[C@]1(C(=O)COC(C)=O)CC[C@H]2[C@@H]3C[C@H](F)C4=CC(=O)C=C[C@]4(C)[C@@]3(F)[C@@H](O)C[C@@]21C,Potency,[1],inactive
CCC(=O)O[C@]1(C(=O)CCl)[C@@H](C)C[C@H]2[C@@H]3C[C@H](F)C4=CC(=O)C=C[C@]4(C)[C@@]3(F)[C@@H](O)C[C@@]21C,Potency,[1],inactive
N[C@H](C(=O)O)[C@@H]1CC(Cl)=NO1,Potency,[1],inactive
CC1=C2[C@@H]([C@H](C)CC[C@H]2/C=C(\C)C(=O)O)[C@H](O)C1,Potency,[1],inactive
CO[C@H]1C=CO[C@@]2(C)Oc3c(C)c(O)c4c(O)c(c(/C=N/N5CCN(C6CCCC6)CC5)c(O)c4c3C2=O)NC(=O)/C(C)=C\C=C[C@H](C)[C@H](O)[C@@H](C)[C@@H](O)[C@@H](C)[C@H](OC(C)=O)[C@@H]1C,Potency,[1],inactive
CC(=O)OCC(=O)[C@@]12OC3(CCCC3)O[C@@H]1C[C@H]1[C@@H]3CCC4=CC(=O)C=C[C@]4(C)[C@@]3(F)[C@@H](O)C[C@@]12C,Potency,[1],inactive
CC(Oc1ccccc1)C(=O)N[C@@H]1C(=O)N2[C@@H]1SC(C)(C)[C@@H]2C(=O)O (stereo partly drawn),Potency,[1],inactive
CC1(C)O[C@@H]2C[C@H]3[C@@H]4CCC5=CC(=O)C=C[C@]5(C)[C@H]4[C@@H](O)C[C@]3(C)[C@]2(C(=O)CO)O1,Potency,[1],inactive
OCC(S)CS (stereo not drawn),Potency,[1],inactive
CO/N=C(\C(=O)N[C@@H]1C(=O)N2C(C(=O)O)=C(CSc3cnns3)CS[C@H]12)c1csc(N)n1,Potency,[1],inactive
CC(C)(C)C1(O)CCN2CC3c4ccccc4CCc4cccc(c43)C2C1 (stereo not drawn),Potency,[1],2.82 µM (active)
CC(=O)O[C@]1(C(C)=O)CC[C@H]2[C@@H]3CCC4=CC(=O)CC[C@]4(C)[C@@]3(F)[C@@H](O)C[C@@]21C,Potency,[1],inactive
C[C@H](CCC(=O)O)[C@H]1CC[C@H]2[C@@H]3[C@H](O)C[C@@H]4C[C@H](O)CC[C@]4(C)[C@H]3CC[C@]12C,Potency,[1],inactive
CO[C@H]1C[C@H](O[C@H]2[C@H](C)[C@@H](O[C@@H]3O[C@H](C)C[C@H](N(C)C)[C@H]3OC(C)=O)[C@@H](C)C[C@]3(CO3)C(=O)[C@H](C)[C@@H](OC(C)=O)[C@@H](C)[C@@H](C)OC(=O)[C@@H]2C)O[C@@H](C)[C@@H]1OC(C)=O,Potency,[1],inactive
C=CCSSSCC=C,Potency,[1],inactive
same,Potency,[2],inactive
same,Potency,[3],inactive
same,Potency,[4],inactive
CCCCCCCC/C=C\CCCCCCCC(=O)O,Potency,[1],inactive
same,Potency,[2],inactive
same,Potency,[5],inactive
same,Potency,[4],inactive
CC1=C(/C=C/C(C)=C/C=C/C(C)=C/C=C/C=C(C)/C=C/C=C(C)/C=C/C2=C(C)C(=O)CCC2(C)C)C(C)(C)CCC1=O,Potency,[1],inactive
same,Potency,[2],inactive
same,Potency,[5],inactive
same,Potency,[3],inactive
same,Potency,[4],inactive
C[C@H]1C[C@H]2[C@@H]3CCC4=CC(=O)C=C[C@]4(C)[C@@]3(F)[C@@H](O)C[C@]2(C)[C@@]1(O)C(=O)CO,Potency,[1],inactive
same,Potency,[2],inactive
same,Potency,[5],inactive
same,Potency,[3],inactive
same,Potency,[4],inactive
CN1Cc2c(N)cccc2C(c2ccccc2)C1 (stereo not drawn),Potency,[1],inactive and 12.6 µM (active)
same,Potency,[2],inactive
same,Potency,[5],inactive
same,Potency,[3],inactive
same,Potency,[4],inactive
same,Potency,[6],12.6 µM (active)
same,outcome,[7],inactive
same,outcome,[8],inactive
same,outcome,[9],inactive
Nc1c(Br)cc(Br)cc1CNC1CCC(O)CC1 (stereo not drawn),Potency,[1],inactive
same,Potency,[2],inactive
same,Potency,[5],inactive
same,Potency,[3],inactive
same,Potency,[4],inactive
COc1ccc2c3c1O[C@H]1C[C@@H](O)C=C[C@@]31CCN(C)C2,Potency,[1],inactive
same,Potency,[2],inactive
same,Potency,[5],inactive
same,Potency,[3],inactive
same,Potency,[4],inactive
CCCCCCCCCCCC[n+]1ccc2ccccc2c1,Potency,[1],3.16 µM (active)
same,Potency,[2],inactive
same,Potency,[5],16.1 µM (active)
same,Potency,[3],907 nM (active)
same,Potency,[4],19.9 µM (active)
CC(NNC(=O)c1ccccc1)c1ccccc1 (stereo not drawn),Potency,[1],inactive
same,Potency,[5],inactive
same,Potency,[3],inactive
same,Potency,[4],inactive
CC1=CCC(C(C)(C)O)CC1 (stereo not drawn),Potency,[1],inactive
same,Potency,[2],inactive
same,Potency,[5],inactive
same,Potency,[3],inactive
same,Potency,[4],inactive
